Reference: PubChem BioAssay (NCATS)
Results filed as inconclusive are left out. Calls of active or inactive are those of the source. The call rests on the fitted dose curve; in most records, active means well fitted inhibition curve with a large enough effect; inconclusive means small, poorly fitted or top-dose-only effect; inactive means no such curve, though single readings can be large or run the other way.
Potency means the concentration at half of the fitted maximal effect.

Assay: Confirmatory screen NINDS Rhodamine qHTS for Zika virus inhibitors (AID 1347161); further: nearly all actives have a fitted effect of over 60% in size
Details: purified enzyme assay, Rhodamine110 substrate fluorescence, 15 min; series mostly up to 114 µM
Method in brief: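 Enzyme (25 nM, linked NS2B-NS3) was preincubated 15 min with compound in 10 mM Tris-HCl pH 8.0, 0.01% Tween 20. Rhodamine110 substrate (1.5 microM) was then added and fluorescence read at start and after 15 min.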
For `COc1cc(CCCO)ccc1O[C@@H]1O[C@H](CO)[C@@H](O)[C@H](O)[C@H]1O`, the Potency was 34.3 µM (active). With `CC(C)=CCC[C@@](C)(O)[C@H]1CC[C@]2(C)[C@@H]1[C@H](O)CC1[C@@]3(C)CC[C@H](O[C@@H]4O[C@H](CO)[C@@H](O)[C@H](O)[C@H]4O[C@@H]4O[C@H](CO)[C@@H](O)[C@H](O)[C@H]4O)C(C)(C)[C@@H]3CC[C@]12C` (stereo partly drawn) the Potency was 16.5 µM (active). With `CC1(C)[C@H]2C[C@H](C/C=C\CCCC(=O)O)[C@@H](NC(=O)c3csc4ccc(O)cc34)[C@@H]1C2` the Potency was 31.2 µM (active).
